From PubChem
Only a sample is shown.
aSyn 5UTR act: Activators via SNCA 5'UTR binding, MLPCN; hit rate 7.1% among 300,000; activity score, % (tested at 7.5 µM), hits read low; AID 1814; alpha-synuclein 5'UTR reporter, activators screen; in the data active means activity score below about -60%
* marks the source's active call; other numbers are inactive results.

Screening CC(C)=CCc1c(O)cc2oc3c(CC=C(C)C)c(O)c(O)c(CC=C(C)C)c3c(=O)c2c1O returned aSyn 5UTR act 62.2.
`S=C(Nc1ccc2nsnc2c1)NC1CCCCC1` gave aSyn 5UTR act -163.3*.
Screening COc1ccccc1C(=O)N1CCN(c2cccc(Cl)c2)CC1 returned aSyn 5UTR act 64.4.
O=C(O)c1ccc(-c2nc(-c3ccccc3Cl)cs2)cc1 was read as aSyn 5UTR act -118.4*.
`Cc1ccc(N/C=C2/Sc3ccccc3NC2=O)cc1` gave aSyn 5UTR act -175.0*.
For O=C(O)c1cccc(CSc2nnc(-c3ccc(Cl)cc3)o2)c1 the results were aSyn 5UTR act 54.8.
For CCNC(=S)Nc1cc(-c2ccc(Cl)cc2)[nH]n1 the results were aSyn 5UTR act -86.5*.
Cc1ccc(-n2c(C)cc(C(=O)COC(=O)c3c(C)noc3C)c2C)cc1 was read as aSyn 5UTR act -199.2*.
Screening O=C(Nc1nc(-c2nc3ccccc3s2)cs1)C1CC1 returned aSyn 5UTR act -95.6*.
Screening Fc1ccccc1-c1nc(-c2ccc(Cl)cc2)no1 returned aSyn 5UTR act -202.8*.
Screening Cc1ccc(CSc2nccc(-c3c(C)nc4ccccn34)n2)cc1 returned aSyn 5UTR act -69.7*.
For O=C(Nc1ccc2c(c1)OCCO2)NC1(C(F)(F)F)Oc2ccccc2O1 the results were aSyn 5UTR act 62.5.
Screening Cc1ccc(-n2nnnc2SCC(=O)NC(=O)Nc2ccc3c(c2)OCCO3)cc1 returned aSyn 5UTR act -160.1*.
`CNC(=O)c1cc2c(cn1)[nH]c1ccccc12` gave aSyn 5UTR act -98.4*.
CC1CCC(NC(=O)c2ccc3snnc3c2)CC1 (stereo not given) was read as aSyn 5UTR act -86.5*.
`Cc1ccc2c(CC(=O)Nc3nc(C)cs3)coc2c1` gave aSyn 5UTR act -70.3*.
`Cc1cc(-c2nnco2)c(C)n1-c1ccccc1` gave aSyn 5UTR act -101.2*.
Screening O=C(NCCc1ccc(F)cc1)Nc1ccc2c(c1)OCO2 returned aSyn 5UTR act -138.9*.
`COc1ccccc1-c1cc(C(=O)NC2CCCC2)no1` gave aSyn 5UTR act -97.6*.
For COc1cc2c(cc1OC)C(c1ccc(Br)cc1)NCC2 (stereo not given) the results were aSyn 5UTR act 63.3.
For O=C(Nc1ccc(C(F)(F)F)cc1)c1ccc2ncsc2c1 the results were aSyn 5UTR act -167.3*.
Screening CCNC(=S)N/N=C/c1sc(N2CCCCC2)nc1-c1cccs1 returned aSyn 5UTR act -102.2*.
Screening O=c1oc2c(-c3cccc(F)c3)cc(O)cc2s1 returned aSyn 5UTR act -79.5*.
CCc1nnc(NC(=O)C2Cc3ccccc3CN2S(=O)(=O)c2cccs2)s1 (stereo not given) was read as aSyn 5UTR act -105.4*.
`Cc1ccc(NC(=O)N2CCCCCC2)cc1C` gave aSyn 5UTR act -90.2*.
C=CCC1(CC=C)CCCN1C(=O)C1CCC(=O)N(CCc2ccccc2)C1 (stereo not given) was read as aSyn 5UTR act -180.7*.
Screening Cn1c(-c2ccc3nc(N)sc3c2)nc2cc(N)ccc21 returned aSyn 5UTR act -71.8*.
For COc1ccc(-c2ccc(-c3noc(-c4ccco4)n3)c(OC)n2)cc1 the results were aSyn 5UTR act -125.7*.
For COc1ccc2c(c1)CCc1c(C(=O)NCc3ccco3)noc1-2 the results were aSyn 5UTR act -120.2*.
For CC(C)(C)S(=O)(=O)c1cnc2c(-c3ccc(Cl)cc3)cnn2c1N the results were aSyn 5UTR act -78.4*.
Screening COc1ccccc1NC(=O)Nc1nc2ccc(S(N)(=O)=O)cc2s1 returned aSyn 5UTR act -182.8*.
`O=C(Nc1ccccn1)c1cc2cc([N+](=O)[O-])ccc2s1` gave aSyn 5UTR act -158.2*.
Screening CSc1ccc(C2Nc3ccccc3-c3cc(C)nn32)cc1 (stereo not given) returned aSyn 5UTR act -100.9*.
For COc1cc(OC)cc(C(=O)Nc2cccc(-c3ccc(N4CCOCC4)nn3)c2)c1 the results were aSyn 5UTR act -85.3*.
For C=CCn1c(=S)[nH]c2scc(-c3ccc(C)o3)c2c1=O the results were aSyn 5UTR act -68.5*.
`CC(C)n1cnc2cc(NC(=O)c3ccco3)ccc21` gave aSyn 5UTR act -71.2*.
For COc1cc(OC)cc(C(=O)Nc2ccc(-n3cnnn3)c(C)c2)c1 the results were aSyn 5UTR act -93.2*.
Cc1occc1C(=O)Nc1ccc2ccccc2c1 was read as aSyn 5UTR act -128.5*.
Cc1ccc(-c2nc(-c3ccncc3)no2)cc1Cl was read as aSyn 5UTR act -98.7*.
`O=C(NC(=S)Nc1ccccc1Br)c1ccc2c(c1)OCO2` gave aSyn 5UTR act -137.4*.
[O-][n+]1c2ccccc2c2n1CCCN=C2c1ccc(Cl)cc1 was read as aSyn 5UTR act -149.1*.
Cc1c(C(=O)O)cccc1-c1ccc(/C=N/n2cnnc2)o1 was read as aSyn 5UTR act -78.7*.
C=CCN1/C(=C2/SC(=S)N(C)C2=O)Sc2ccccc21 was read as aSyn 5UTR act -65.4*.
Screening CCC(C)NC(=O)/C=C1\Sc2ccccc2NC1=O (stereo not given) returned aSyn 5UTR act -74.5*.
CCn1c(O)c(C=Nc2ccccc2)sc1=O was read as aSyn 5UTR act -101.3*.
Cn1c(SCc2ccccc2)nnc1-c1c[nH]c2ccccc12 was read as aSyn 5UTR act -106.9*.
Screening Cc1ccn2cc(C(=O)Nc3ccccc3N3CCOCC3)nc2c1 returned aSyn 5UTR act -89.9*.
CCOc1ccc(/C=N/n2c(C)nc3ccccc3c2=O)cc1 was read as aSyn 5UTR act -66.7*.
COc1ccc(/C=C/C(=O)c2ccc(NC3=NCCCS3)cc2)cc1OC was read as aSyn 5UTR act -99.3*.
Cc1ccc(C(=O)NCCc2ccccc2)cc1 was read as aSyn 5UTR act 71.1.
CC(=O)c1ccc(NC(=O)[C@@H]2CCCN2C(=O)OC(C)(C)C)cc1 was read as aSyn 5UTR act -94.5*.
For CC1CC(C)CN(Cc2nc(N)nc(Nc3ccc4ccccc4c3)n2)C1 (stereo not given) the results were aSyn 5UTR act -114.8*.
COc1ccc(-c2cccc(C(=O)N3CCOCC3)c2)cc1 was read as aSyn 5UTR act -79.8*.
Cc1ccc(CNc2ccc3c(c2)nc(C)n3C)cc1 was read as aSyn 5UTR act -64.0*.
For COc1ccccc1NC1=C(Cl)C(=O)N(C2CCCCC2)C1=O the results were aSyn 5UTR act -91.4*.
Screening COCc1nc2oc3ccc(C)cc3c(=O)c2cc1C(=O)OC returned aSyn 5UTR act -270.4*.
For COc1cc(OC)c(NC2=CC(=O)C(=O)c3ccccc32)cc1Cl the results were aSyn 5UTR act 107.4.
`COc1cc(OC)cc(C(=O)Nc2ccc(Nc3ccccc3)cc2)c1` gave aSyn 5UTR act -164.7*.
Screening CCCc1nnc(NC(=O)c2ccc([N+](=O)[O-])cc2)s1 returned aSyn 5UTR act -67.4*.
O=C(Nc1ccc(Br)cn1)c1ccc(Cl)s1 was read as aSyn 5UTR act -167.0*.
Cc1nc2ccc(NC(=O)c3cncc(Br)c3)cc2s1 was read as aSyn 5UTR act -87.1*.
For O=C(Nc1nc(-c2cc(F)ccc2F)cs1)c1ccccn1 the results were aSyn 5UTR act -115.1*.
Screening CCCOc1ncnc2c1[nH]c1ccccc12 returned aSyn 5UTR act -142.3*.
Screening Cc1ccc(C)c(NC(=O)c2ccccn2)c1 returned aSyn 5UTR act -72.1*.
For Cc1ccc(O)c(NC(=S)NC(=O)c2ccccc2Cl)c1 the results were aSyn 5UTR act -120.3*.
For Cc1cc(C)c2c3c(sc2n1)C1(CCSCC1)C(C#N)=C(N)O3 the results were aSyn 5UTR act -89.9*.
C/C(=N/NC(=O)C(O)(c1ccccc1)c1ccccc1)c1ccc([N+](=O)[O-])o1 was read as aSyn 5UTR act -66.1*.
